Several values for one entry are separate records, joined by “and”; a condition that tells them apart may be missing. Equal values may be shown once. Among all 16,000 compounds or so, about 5,800 (36%) were called active. About 23% were inconclusive and are not listed. Calls come from the whole dose curve; as a rule, active = well fitted curve in the direction sought with a large enough effect; inconclusive = small, poorly fitted or top-dose-only effect, or effect the other way; inactive = no such curve, though single readings can be large or run the other way. Some of the results follow.

For orientation: AC50 means the concentration giving half of the maximal activity seen.
% is set by controls: 0 for no effect and ±100 for the full control effect.

In this experiment the target is Cytochrome P450 2C19 (Homo sapiens) (UniProt P33261). Nature of the experiment: Cytochrome panel assay with activity outcomes. The conditions noted are these: recombinant CYP, pro-luciferin dealkylation, luminescence, p450-cyp2c19; series mostly up to 57.1 µM; activity, negative = inhibition: at the top concentration.
Sequence of Cytochrome P450 2C19 (Homo sapiens) (P33261 whole entry, looked up): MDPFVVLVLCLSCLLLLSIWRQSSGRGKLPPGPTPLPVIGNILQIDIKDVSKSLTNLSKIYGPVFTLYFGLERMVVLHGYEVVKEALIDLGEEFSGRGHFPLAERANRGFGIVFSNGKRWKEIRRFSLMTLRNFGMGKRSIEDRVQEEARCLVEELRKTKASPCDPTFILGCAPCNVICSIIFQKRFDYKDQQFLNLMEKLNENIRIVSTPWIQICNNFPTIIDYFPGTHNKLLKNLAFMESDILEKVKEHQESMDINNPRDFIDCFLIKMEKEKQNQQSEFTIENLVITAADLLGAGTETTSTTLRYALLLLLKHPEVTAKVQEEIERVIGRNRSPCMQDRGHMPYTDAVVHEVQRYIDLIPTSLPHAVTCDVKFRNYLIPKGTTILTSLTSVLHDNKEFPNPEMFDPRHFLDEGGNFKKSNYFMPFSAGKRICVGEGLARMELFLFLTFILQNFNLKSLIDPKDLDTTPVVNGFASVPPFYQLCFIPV
For `COc1ccc(-c2nc3cnc(Nc4cccc(OC)c4)nc3n(Cc3cccs3)c2=O)cc1`, the “activity, negative = inhibition” value was 28.8% (inactive). For the molecule `CN(C)c1ncc2nc(-c3cc(F)cc(F)c3)c(=O)n(C[C@H]3CCCO3)c2n1`, the AC50 result was “inactive”.

In the case of `CCN(CC)C(=O)c1cc2cc([N+](=O)[O-])ccc2s1`, the AC50 was 15.8 µM (active). Regarding `O=C(c1cnccn1)N1CCC2(CCCN(c3ccccc3)C2)CC1`, the AC50 was 0.501 µM (active).

With `COc1ccc(COC(=O)N/N=C2/C[C@@H](O)[C@@H](O)[C@@H]3[C@@H]4C(=O)N([C@@H](C)c5ccccc5)C(=O)[C@H]4CC[C@H]23)cc1`, the activity, negative = inhibition was 1.27% [at 11.4 µM] (inactive). For `COc1ccc2c(Cc3c4ccccc4cc4ccccc34)cncc2c1O`, the AC50 is 2.51 µM (active). With `CCN1C(=O)C(CC(=O)Nc2ccc(OC)cc2)N(Cc2cccnc2)C1=S` (configuration not stated), the AC50 is 1.26 µM (active). For `O=C1COC(c2ccccc2O)=NN1CCCN1CCCC1`, the activity, negative = inhibition was 43.2% [at 11.4 µM] (inactive). Take `O=C(Nc1ncc(Cc2ccccc2)s1)C1COc2ccccc2O1` (configuration not stated): the “activity, negative = inhibition” value was -19.2% (inactive). In the case of `CCOc1ccc(-c2cc(CCCC(=O)NCCc3ccc(OC)c(OC)c3OC)no2)cc1`, the AC50 is 1.58 µM (active). Consider `Cc1ccc(S(=O)(=O)/C=C\C#N)cc1`, for which the AC50 was 5.01 µM (active). Take `CC(=O)N[C@@H](c1ccccc1)[C@]1(C)C[C@H]1[C@@H](C)C(=O)Nc1ccc2ccccc2c1`: the AC50 is 0.398 µM (active). For `O=C(O)[C@@H](Cc1c[nH]c2ccccc12)C(=O)NO`, the “activity, negative = inhibition” value was 84.7% [at 11.4 µM] (inactive). As for `COc1ccccc1-c1cc(NCc2cccc(C)c2)ncn1`, the AC50 was 3.98 µM (active). `CN(C)CCCO[C@H]1[C@@H]2OC(C)(C)O[C@@H]2O[C@@H]1[C@H](O)CO`: the activity, negative = inhibition is -7.77% [at 25.6 µM] (inactive). For `O=c1c(-c2cc(F)cc(F)c2)nc2cnc(N3CCOCC3)nc2n1-c1ccccc1`, the “activity, negative = inhibition” value is -8.88% (inactive). As for `COc1ccccc1C(=O)NN1C(=O)C2C3C=CC(O3)C2C1=O` (configuration not stated), the “activity, negative = inhibition” value was 9.47% (inactive). Turning to `COc1ccc(-c2nc3cnc(Nc4ccccc4)nc3n(CCC#N)c2=O)cc1`, the “activity, negative = inhibition” value is -8.02% (inactive).

With `OCCNc1nc2ccccc2[nH]1`, the “activity, negative = inhibition” value was -39.8% (inactive). Take `Oc1ccc2ccccc2c1CN(Cc1c(O)ccc2ccccc12)C1CCCCC1`: the AC50 was 1 µM (active). Turning to `C[C@@]12CCC(=O)C=C1CC[C@@H]1[C@@H]2[C@H](O)C[C@]2(C)[C@@H]1CC[C@]2(O)C(=O)COC(=O)CCC(=O)O`, the “activity, negative = inhibition” value is 35.7% (inactive). Take `Cc1cccc(N(CC(=O)NC2CCCC2)C(=O)c2cc3cc4cccc(C)c4nc3s2)c1C`: the AC50 is 3.98 µM (active).

Consider `CC(O)(CS(=O)(=O)Cc1ccc(Cl)cc1)C(=O)Nc1cccc(C(F)(F)F)c1` (configuration not stated), for which the AC50 was 7.94 µM (active). Turning to `Cn1c(SC2CCCCC2=O)nnc1-c1ccncc1` (configuration not stated), the AC50 was 7.08 µM (active). `CCN(CC)S(=O)(=O)c1ccc(OC)c(NC(=O)CSc2ccccc2)c1`: the AC50 is 11.2 µM (active). With `O=S(=O)(O)c1cc(N=Nc2cccc3ccccc23)c(O)c2ncccc12`, the “activity, negative = inhibition” value is -29.3% [at 11.4 µM] (inactive). As to `CCCC(=O)Nc1cccc(Oc2nc(C)cc(C)c2C#N)c1`, the AC50 is 17.8 µM (active).

`O=c1c(Cl)c(N2CCN(S(=O)(=O)c3ccc(F)cc3)CC2)cnn1-c1cccc(Cl)c1`: the AC50 was 4.47 µM (active). For `CC(C)[C@]1(Cl)CC[C@@H]2[C@]3(C)CCC[C@@](C)(C(=O)O)[C@H]3C[C@H](Cl)[C@@]2(Cl)[C@H]1Cl`, the activity, negative = inhibition is -28.4% [at 11.4 µM] (inactive). `COc1ccc(CSc2nnnn2C)cc1[N+](=O)[O-]`: the AC50 is 10 µM (active). Same read-out and setting: the same measure for `O=C(N[C@@H](Cc1ccccc1)C(=O)CCl)OCc1ccccc1`: 5.01 µM (active).

In the case of `Cc1c(Cl)c(S(N)(=O)=O)cc2c1=NC=NS=2(=O)O`, the “activity, negative = inhibition” value was 8.1% [at 11.4 µM] (inactive). In the case of `CO[C@@H]1COC(=O)C/C=C\[C@H](C)[C@@H](NS(=O)(=O)c2ccc(C)cc2)COC(=O)C/C=C\[C@@H]1C`, the activity, negative = inhibition is -12.5% [at 11.4 µM] (inactive) and -34.1% [at 11.4 µM] (inactive). Consider `CC(=O)Nc1ccc2c(c1)C(=Nc1ccc(C(=O)O)cc1)c1ccccc1-2`, for which the activity, negative = inhibition is 24.2% [at 11.4 µM] (inactive).

`CC(Cc1ccccc1)C(=O)NCc1ccccn1` (configuration not stated): the “activity, negative = inhibition” value was -18.2% (inactive). `CC(=O)Nc1ccc(Cc2ccc3[nH]c(=O)cc(C)c3c2)cc1`: the activity, negative = inhibition was 3.04% [at 11.4 µM] (inactive). Regarding `CS(=O)(=O)N1CCC2(CC1)CN(Cc1cc(C(F)(F)F)cc(C(F)(F)F)c1)C2`, the “activity, negative = inhibition” value was -36% (inactive). The same measure, in the same setting: the value for `CC(NC(=O)OCc1ccccc1)C(=O)NCC1CCCO1` (configuration not stated) was -22.3% (inactive). `NC1=N[C@H](c2ccc(Cl)cc2)N(c2ccc(S(=O)(=O)Nc3ncccn3)cc2)C(N)=N1`: the activity, negative = inhibition is 8.72% [at 11.4 µM] (inactive). On to `O=C(c1sc2ccccc2c1Cl)N(Cc1ccccc1)C1CCS(=O)(=O)C1` (configuration not stated), for which the AC50 was 3.16 µM (active). As for `O=C(CSc1nc2ccccc2c(=O)n1CCCO)NCc1ccccc1`, the AC50 was 11.2 µM (active).

Regarding `Cc1cnc(CNc2ncncc2-c2ccccc2C)cn1`, the AC50 is 7.94 µM (active). Turning to `CSc1nc(C)c(CCOC(=O)c2cccc(C)c2)c(=O)[nH]1`, the AC50 was 3.16 µM (active). Consider `CC(=O)Nc1ccc(S(=O)(=O)N2CCN(c3nc(NC4CCCC4)c4ccccc4n3)CC2)cc1`, for which the AC50 was 7.08 µM (active).

Consider `CC1(C)CC(=O)C(C(c2cccc(O)c2O)C2C(=O)CC(C)(C)CC2=O)C(=O)C1`, for which the “activity, negative = inhibition” value was 26% [at 11.4 µM] (inactive). Turning to `CC(=O)Nc1ccc(NC(=O)C2CCN(S(=O)(=O)c3cccc4nonc34)CC2)cc1`, the “activity, negative = inhibition” value is -27.7% (inactive). In the case of `CCN(CC(=O)O)CC(=O)O`, the activity, negative = inhibition was 7.01% [at 11.4 µM] (inactive). Turning to `COc1ccc(-c2nc3cnc(OC)nc3n(-c3ccc(OC)cc3)c2=O)cc1`, the “activity, negative = inhibition” value was 19.5% (inactive). For `CSc1nc(N)nc(SCC(=O)Nc2ccc(Cl)cc2)c1C#N`, the AC50 is 0.708 µM (active).

On to `CCOc1ccc(CCNC(=O)CCCN2C(=O)c3ccccc3C2=O)cc1OCC`, for which the AC50 was 28.2 µM (active). For the molecule `COC(=O)[C@@H]1CC[C@H](C)[C@@H](c2ccc(C)cc2)N1C(=O)c1ccc(/C=N\O[C@@H]2O[C@H](COC(C)=O)[C@H](OC(C)=O)[C@H](OC(C)=O)[C@H]2OC(C)=O)cc1`, the activity, negative = inhibition is -28.1% [at 11.4 µM] (inactive). For `Nc1nc(-c2cc(-c3cccc4ccccc34)nc(N)n2)cc(-c2cccc3ccccc23)n1`, the activity, negative = inhibition was 11.9% [at 11.4 µM] (inactive).
